We go through nine compounds from PubChem BioAssay (NCATS).

Experiment [1] in a line: qHTS profiling of the MIPE4 collection as inhibitors of Plasmodium falciparum (DD2) proliferation (AID 743345; call rule not given here). To be noted: P. falciparum Dd2 in erythrocytes, SYBR Green DNA, 72 h; at 28.5 µM (top of the series) unless noted. A digest of the protocol: (§1)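 Erythrocytes infected with P. falciparum (0.3% parasitemia, 2.5% hematocrit) incubated with compounds 72 h at 37 C, 5% CO2. Lysis with saponin/Triton buffer containing SYBR Green I, overnight at room temperature in the dark; DNA fluorescence (485/535 nm) normalised to 0.29 uM artemisinin and DMSO.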
On the technique in general: In qHTS, concentration-response curves come from the screen itself.

A short description of experiment [2]: qHTS profiling of the MIPE4 collection as inhibitors of Plasmodium falciparum (DD2) proliferation (Rep 2) (AID 743346; call rule not given here). To be noted: P. falciparum Dd2 in erythrocytes, SYBR Green DNA, 72 h; at 28.5 µM (top of the series) unless noted. A digest of the protocol:
as §1

Experiment [3] is described as follows: qHTS profiling of the MIPE4 collection as inhibitors of Plasmodium falciparum (HB3) proliferation (AID 743347; call rule not given here;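 further: plate controls were DMSO vehicle wells for no effect and artemisinin wells for full effect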). To be noted: P. falciparum HB3 in erythrocytes, SYBR Green DNA, 72 h; at 28.5 µM (top of the series) unless noted. Summed up:
as §1

Experiment [4] in a line: High-throughput drug toxicity screening in the BPDCN cell line Gen2.2 (AID 1224824; call rule not given here;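 further: cells exposed to compounds for 48 h before reading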). To be noted: Gen2.2 BPDCN cells; at 45.8 µM (top of the series) unless noted. Summed up: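 CellTiter-Glo luminescence after 48 h compound exposure of Gen2.2 cells; percent activity set with DMSO as 100% and bortezomib (9.2 uM final) as 0%. Cells seeded at 500 per well, RPMI + 10% FBS, 37 °C.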

Experiment [5] in a line: High-throughput drug toxicity screening in the BPDCN cell line Cal-1 (AID 1224825; call rule not given here). To be noted: Cal-1 BPDCN cell viability, qHTS; at 45.8 µM (top of the series) unless noted. A digest of the protocol: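 500 Cal-1 cells/well, RPMI + glutamine + 10% FBS (phenol red-free); cpd added by pin tool; 48 h, 37C, 5% CO2; CTG 15 min RT, lumi read. Normalised: DMSO 100%, bortezomib 9.2 uM 0%.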

Experiment [6] is described as follows: qHTS assay for measurement of the activity of small molecule inhibitors on Zika virus induced Caspase-3 activity in human iPSC derived neural progenitor cells (hNPCs) (AID 1224857). Further: % of control where 0% means no effect; nearly all actives have a fitted effect of over 65% in size. Summed up:
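After overnight (16–20 h) culture at 350 cells/well, hNPCs get compound, then ZIKV 2 FFU/cell one hour later. Six hours on, Caspase-Glo 3/7 is added and luminescence measured.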

Experiment [7] is described as follows: qHTS Screen of the MIPE 4.0 Collection Against Ewings Sarcoma (RDES) (AID 1259252). Further: nearly all actives have a fitted effect of over 35% in size. Further: potency means the concentration at half of the fitted maximal effect. Summed up: (§2)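 CellTiter-Glo luminescence after 48 h compound exposure (titration) gave viability; percent activity used DMSO-treated cells as no inhibition and medium-only wells as full inhibition. Cells grown in RPMI/5% FBS, dosed 4 h post-seeding.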
The nature of experiment [8]: qHTS Screen of the MIPE 4.0 Collection Against Ewings Sarcoma (TC71) (AID 1259253). Further: nearly all actives have a fitted effect of over 40% in size. Further: potency means the concentration at half of the fitted maximal effect. A digest of the protocol:
as §2

Experiment [9] in a line: qHTS Screen of the MIPE 4.0 Collection Against Ewings Sarcoma (EW8) (AID 1259255). Further: nearly all actives have a fitted effect of over 35% in size. Further: potency means the concentration at half of the fitted maximal effect.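 On viability: 100% = DMSO-treated cells and 0% = medium-only wells without cells.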 Summed up: as §2
Experiment [10] can be described thus: qHTS Screen of the MIPE 4.0 Collection Against Ewings Sarcoma (TC32) (AID 1259256). Further: nearly all actives have a fitted effect of over 45% in size. Further: potency means the concentration at half of the fitted maximal effect. A digest of the protocol: as §2
The nature of experiment [11]: qHTS assay to identify small molecule inhibitors of chordoma cells - UCH-1 (AID 1259355). Further: on the % scale 0 is the no-effect control and ±100 the full control effect; nearly all actives have a fitted effect of over 55% in size. A digest of the protocol:
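Seed 800 cells per well; incubate overnight at 37 C, 5% CO2. Add test compounds (15 concentrations), then the auranofin–topoisomerase-agent combination. Incubate 48hr, add CellTiter-Glo, wait 30min, read luminescence.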

Experiment [12] can be described thus: qHTS assay to identify small molecule inhibitors of chordoma cells - UCH-2 (AID 1259356). Further: on the % scale 0 is the no-effect control and ±100 the full control effect.
Experiment [13] is described as follows: Identifying Small Molecule Inhibitors of Pancreatic Cancer Stem Cells (SN12C, Adherent) (AID 1259358).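 Further: cell survival measured after 48 h of compound exposure.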 A digest of the protocol:
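Cytotoxicity read by CellTiter-Glo luminescence after 48 h compound exposure at 37C; percent activity scaled between DMSO-treated cells and cell-free wells. Spheroid formats used cells pre-formed 14 days in stem cell media on hydrogel.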

The nature of experiment [14]: Identifying Small Molecule Inhibitors of Pancreatic Cancer Stem Cells (SN12C, Spheroid) (AID 1259360).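 Further: 100% = DMSO-treated cells and 0% = wells without cells.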 To be noted: Potency: SN12C spheroid viability. Summed up:
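Pre-formed 14-day tumor spheroids or adherent cells dosed and incubated 48 h, 37C, 5% CO2. Viability assessed by CellTiter-Glo.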

Experiment [15] is described as follows: P-glycoprotein substrates identified in KB-3-1 adenocarcinoma cell line, qHTS therapeutic library screen (AID 1346986). Further: nearly all actives have a fitted effect of over 60% in size. Summed up: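 Cells seeded 500/well in DMEM/10% FCS; compounds pinned in dose-response; 72 h incubation; CellTiter-Glo added, 5 min, luminescence. KB-8-5-11 run ±tariquidar to test reversal of P-gp resistance.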

Results filed as inconclusive are left out. Calls of active or inactive are those of the source. Unless noted, the call rests on the fitted dose curve; in most records, active means well fitted curve in the direction sought with a large enough effect; inconclusive means small, poorly fitted or top-dose-only effect, or another doubt; inactive means no such curve, though single readings can be large; an effect the other way counts as inactive or inconclusive.

On to `C[Se]CCC(N)C(=O)O` (configuration not stated), for which the parasite growth remaining, % of DMSO control (lower = more inhibition) in experiment [1] worked out at 105% [at 57.5 µM]. For the same compound, the parasite growth, % of control (lower = inhibition) in experiment [2] was 135% [at 57.5 µM]. Besides, the growth, % of control in experiment [3] came to 86.5% [at 57.5 µM]. Further, the cell viability, % of control (lower = more cytotoxic) in experiment [4] was 170% [at 92.2 µM]. For the same compound, the viability (% of control) in experiment [5] was 109% [at 92.2 µM]. For the same compound, the Potency entry in experiment [6], in experiment [7], in experiment [8], in experiment [9], in experiment [10] and in experiment [11] was “inactive” throughout. Besides, the Potency result in experiment [12] was “inactive”.
As for `CN(C)[C@@H](CCOc1cccc2ccccc12)c1ccccc1`, the parasite growth remaining, % of DMSO control (lower = more inhibition) in [1] was 14.4%. Further, the growth, % of control in experiment [3] came to 15.2%. The cell viability, % of control (lower = more cytotoxic) in [4] turned out to be 165%. For the same compound, the viability (% of control) in experiment [5] was 78.2%. Besides, the Potency entry in experiment [6] is “inactive”. Besides, the Potency in [8] and in experiment [10] was 26.4 µM (active) in each case.
As to `C[C@]12CCC(=O)C=C1CC[C@@H]1[C@H]2[C@@H](O)C[C@@]2(C)[C@H]1CC[C@]2(O)C(=O)CO`, the parasite growth remaining, % of DMSO control (lower = more inhibition) in experiment [1] stood at 93.1%. Besides, the parasite growth, % of control (lower = inhibition) in experiment [2] stood at 74.9%. Further, the growth, % of control in experiment [3] amounted to 63%. The cell viability, % of control (lower = more cytotoxic) in experiment [4] is 208%. Also, the viability (% of control) in experiment [5] was determined as 71.5%. Besides, the Potency result in experiment [6], in experiment [8], in experiment [9], in experiment [10], in experiment [11] and in [12] was “inactive” in each case. Further, in experiment [7], the Potency was 20.9 µM (active).
With `O=C(OC1C[C@H]2CC[C@@H](C1)[N+]21CCCC1)C(O)(c1ccccc1)c1ccccc1` (some centres not stated), the growth, % of control in experiment [3] was 17.4%. Also, the cell viability, % of control (lower = more cytotoxic) in experiment [4] is 120%. For the same compound, in experiment [5], the viability (% of control) turned out to be 99.2%. Further, the Potency result in experiment [6], in [7], in [8], in [9], in [10] and in [11] was “inactive” throughout. Moreover, the Potency entry in experiment [12] is “inactive”.
On to `COc1cc2c(N3CCN(C(=O)Nc4ccc(OC(C)C)cc4)CC3)ncnc2cc1OCCCN1CCCCC1`, for which, in experiment [1], the parasite growth remaining, % of DMSO control (lower = more inhibition) turned out to be 8.31%. In addition, the parasite growth, % of control (lower = inhibition) in [2] stood at 12%. In addition, the growth, % of control in [3] was 3.25%. In addition, the cell viability, % of control (lower = more cytotoxic) in experiment [4] worked out at 7.51%. Besides, the viability (% of control) in experiment [5] stood at 11.3%. Also, the Potency entry in experiment [6], in experiment [13] and in experiment [14] was “inactive” throughout. The Potency in [7] is 26.4 µM (active); in experiment [9] it was 23.5 µM (active); in experiment [10], 18.7 µM (active).
As to `CCOC(=O)C1=C[C@@H](OC(CC)CC)[C@H](NC(C)=O)[C@@H](N)C1`, the cell viability, % of control (lower = more cytotoxic) in [4] was 152%. Besides, the viability (% of control) in experiment [5] stood at 106%. The Potency result in experiment [6], in experiment [7], in experiment [8], in experiment [9], in experiment [10] and in experiment [11] was “inactive” each time. Also, the Potency result in experiment [12] is “inactive”.
As to `Nc1ccc(S(N)(=O)=O)cc1`, in [1], the parasite growth remaining, % of DMSO control (lower = more inhibition) was 15.1%. Moreover, the parasite growth, % of control (lower = inhibition) in [2] was determined as 95.9%. The compound further returned a growth, % of control in experiment [3] of 102%. Moreover, the cell viability, % of control (lower = more cytotoxic) in experiment [4] came to 169%. Moreover, the viability (% of control) in experiment [5] was determined as 112%. The Potency result in [6], in experiment [7], in experiment [9], in experiment [10], in experiment [11] and in experiment [12] was “inactive” in each case.
In the case of `CCOc1cc(CC(=O)N[C@@H](CC(C)C)c2ccccc2N2CCCCC2)ccc1C(=O)O`, the parasite growth remaining, % of DMSO control (lower = more inhibition) in experiment [1] was 123%. Further, the parasite growth, % of control (lower = inhibition) in [2] amounted to 91.4%. In experiment [3], this compound displayed a growth, % of control of 75.6%. The cell viability, % of control (lower = more cytotoxic) in experiment [4] was found to be 23.9%. Besides, the viability (% of control) in experiment [5] came out at 27.5%. Also, the Potency result in [6], in [7], in [8], in experiment [9], in [10] and in experiment [11] was “inactive” throughout. For the same compound, the Potency result in experiment [12] and in [15] was “inactive” each time.
As for `O=C(O)c1cc(=O)c2c(OCC(O)COc3cccc4oc(C(=O)O)cc(=O)c34)cccc2o1`, the parasite growth remaining, % of DMSO control (lower = more inhibition) in [1] is 96.7%. In addition, the parasite growth, % of control (lower = inhibition) in [2] was 106%. In addition, the growth, % of control in [3] is 81%. The cell viability, % of control (lower = more cytotoxic) in experiment [4] is 106%. For the same compound, the viability (% of control) in [5] worked out at 115%. The Potency entry in experiment [6], in experiment [7], in [8], in experiment [9], in experiment [10] and in experiment [11] was “inactive” throughout. Further, in experiment [12], the Potency entry is “inactive”.
